Results as given in PubChem BioAssay (NCATS).
Inconclusive results are not listed. Active and inactive are the calls of the source. The call rests on the fitted dose curve; in most records, active means well fitted cell-killing curve with a large enough effect; inconclusive means small, poorly fitted or top-dose-only effect, or effect the other way; inactive means no such curve, though single readings can be large or run the other way.
Potency means the concentration at half of the fitted maximal effect.

Test: Quantitative High-Throughput drug screen in 47 multiple myeloma cell lines against the NCATS MIPE library collection: PE2_PLB cell viability assay (AID 1919869); further: nearly all actives have a fitted effect of over 35% in size
Settings: PE2_PLB myeloma cells viability, ATP luminescence, 48 h; series mostly up to 45.8 µM
Procedure, shortened: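 Inhibition of viability over 48 h was scored by ATP content (CellTiter-Glo) in 500-cell wells. Zero and full viability were defined by media-only and DMSO-only wells.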
In the case of CN(C)c1ccccc1CN1CCCN(Cc2ccccc2N(C)C)C1c1ccncc1, the Potency is reported as 18.7 µM (active). In the case of CC(=O)NCCC(=O)N[C@@H](CCC(N)=O)C(=O)N[C@@H](CO)C(=O)N[C@@H](CCC(N)=O)C(=O)N[C@@H](CCC(N)=O)C(=O)N[C@H](C(=O)N[C@@H](Cc1ccccc1)C(=O)N[C@]1(C)CCCCCCC=CCCC[C@@](C)(C(=O)N[C@@H](CCC(N)=O)C(=O)N[C@@H](CC(N)=O)C(N)=O)NC(=O)[C@H](CC(C)C)NC(=O)[C@H](CC(C)C)NC(=O)[C@@H](CCCNC(=N)N)NC(=O)[C@H](Cc2c[nH]c3ccccc23)NC(=O)[C@H](CC(C)C)NC(=O)[C@H](CC(N)=O)NC1=O)[C@H](C)O, the Potency is reported as 20.9 µM (active). With CCNC(=O)[C@H]1O[C@@H](n2cnc3c(N)nc(NCCc4ccc(CCC(=O)O)cc4)nc32)[C@H](O)[C@H]1O the Potency was 0.0469 µM (active). With CC1=C[C@@H]2[C@@H]([C@@H](O)C[C@@]3(C)[C@H]2C[C@@H](C)[C@]3(O)C(=O)CO)[C@@]2(C)Cc3cnn(-c4ccccc4)c3C=C12 the Potency was 23.5 µM (active). With O=c1[nH]c(=O)n([C@H]2C[C@@H](O)[C@@H](CO)O2)cc1C(F)(F)F the Potency was 10.5 µM (active). In the case of CN(C)c1nc(Cc2ccc(NC(=O)c3ccc(C(F)(F)F)cc3)cc2)nc(N(C)C)c1CC(=O)O, the Potency is reported as “inactive”. In the case of COc1ccc(CCC(=O)Nc2nc3ccc(Cl)cc3s2)cc1OC, the Potency is reported as 23.5 µM (active). For c1ccc(-c2oc3ncnc(NC[C@@H]4CCCO4)c3c2-c2ccccc2)cc1, the Potency was 16.6 µM (active). With CC1(COc2ccc3c(c2)ncn3-c2ccc3cccc(N4CCC(N)CC4)c3n2)COC1 the Potency was 0.0148 µM (active). With COc1ccnc(CS(=O)c2nc3ccc(OC(F)F)cc3[nH]2)c1OC (centres undefined) the Potency was “inactive”. For COc1nccc(-c2c(-c3ccc(F)cc3)ncn2C2CCC(O)CC2)n1 (centres undefined), the Potency was 18.7 µM (active). With CC1(C)CC(=O)c2c(C(F)(F)F)nn(-c3ccc(C(N)=O)c(NC4CCC(O)CC4)c3)c2C1 (centres undefined) the Potency was 0.118 µM (active). With CC[C@@H]([C@H](C)O)n1ncn(-c2ccc(N3CCN(c4ccc(OCC5CO[C@@](Cn6cncn6)(c6ccc(F)cc6F)C5)cc4)CC3)cc2)c1=O (some centres undefined) the Potency was 10.5 µM (active). In the case of CCCCn1c(=O)n(Cc2ccccc2F)c(=O)c2[nH]c(Cc3ccc(NC(C)=O)cc3)nc21, the Potency is reported as “inactive”.
